Assay [1] deals with Paired box protein Pax-6 (Homo sapiens) (UniProt P26367). Kind of assay: ATG_Pax6_CIS: Attagene CIS-FACTORIAL HepG2 Assay for human Paired Box 6 (PAX6) (AID 2282956). The note with it: HepG2 CIS-FACTORIAL PAX6 reporter transcription, RNA readout; actives raise or lower the signal. The method in brief: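 Read-out is reporter transcript level, measured by RT-PCR with fluorescent primer extension and capillary electrophoresis after 24 h dosing of transfected HepG2 cells. Activity in either direction fitted relative to DMSO control.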
Sequence of Paired box protein Pax-6 (Homo sapiens) (P26367 whole entry, looked up): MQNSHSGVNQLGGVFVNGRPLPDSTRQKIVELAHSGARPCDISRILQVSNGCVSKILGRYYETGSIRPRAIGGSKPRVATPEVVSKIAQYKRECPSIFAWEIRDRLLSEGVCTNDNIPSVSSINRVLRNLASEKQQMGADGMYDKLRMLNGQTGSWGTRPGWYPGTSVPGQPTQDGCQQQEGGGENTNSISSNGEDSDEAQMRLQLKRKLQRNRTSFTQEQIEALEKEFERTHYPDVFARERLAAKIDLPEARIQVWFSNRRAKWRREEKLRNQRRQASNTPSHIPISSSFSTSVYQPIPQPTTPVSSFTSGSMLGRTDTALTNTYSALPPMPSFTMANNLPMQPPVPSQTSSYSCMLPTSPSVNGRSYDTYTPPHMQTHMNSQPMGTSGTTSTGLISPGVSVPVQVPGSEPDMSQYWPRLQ

The nature of assay [2]: ATG_PXRE_CIS: Attagene CIS-FACTORIAL HepG2 Assay for human Pregnane X Receptor Element (PXRE) (AID 2282957). The note with it: HepG2 Attagene CIS-FACTORIAL PXRE reporter, mRNA; actives raise or lower the signal. The gist of the method: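 Endogenous transcription factor activity in HepG2 was gauged through induction of reporter mRNA driven by a cis-regulating promoter element, sampled 24 h post-treatment. Activity was fitted in both directions against DMSO negative control.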

Assay [3] is described as follows: ATG_RORE_CIS: Attagene CIS-FACTORIAL HepG2 Assay for human RAR-related Orphan Receptor Element (RORE) (AID 2282959). The note with it: HepG2 Attagene cis-factorial RORE reporter, mRNA; actives raise or lower the signal. The method in brief: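 Readout: fluorescent reporter mRNA by RT-PCR plus capillary electrophoresis, 24 h after dosing transfected HepG2 cells. Endogenous transcription factor activity on a cis promoter element is measured. Gain or loss of signal fitted against DMSO.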

Assay [4] can be described thus: ATG_Sox_CIS: Attagene CIS-FACTORIAL HepG2 Assay for human SRY-box transcription factor (SOX) (AID 2282960). The note with it: HepG2 Attagene cis-factorial SOX reporter, mRNA; actives raise or lower the signal. The gist of the method: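 Read-out: fluorescent RT-PCR products of SOX1-linked reporter transcripts resolved by capillary electrophoresis, fitted bidirectionally against DMSO. Transiently transfected HepG2 cells, 24 h after chemical exposure, endogenous transcription factor activity.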

Assay [5] deals with Transcription factor Sp1 (Homo sapiens) (UniProt P08047). The experiment in a line: ATG_Sp1_CIS: Attagene CIS-FACTORIAL HepG2 Assay for human Specificity Protein 1 (Sp1) (AID 2282961). Particulars: HepG2 Sp1 cis-reporter transcription, actives raise or lower the signal. The gist of the method: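 Read-out: fluorescence of 6-FAM-labeled, HpaI-digested RT-PCR products separated by capillary electrophoresis. HepG2 cells carried transfected cis-element reporter units and were exposed to chemicals for 24 h; gain or loss of signal fitted relative to DMSO.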
Sequence of Transcription factor Sp1 (Homo sapiens) (P08047 whole entry, looked up): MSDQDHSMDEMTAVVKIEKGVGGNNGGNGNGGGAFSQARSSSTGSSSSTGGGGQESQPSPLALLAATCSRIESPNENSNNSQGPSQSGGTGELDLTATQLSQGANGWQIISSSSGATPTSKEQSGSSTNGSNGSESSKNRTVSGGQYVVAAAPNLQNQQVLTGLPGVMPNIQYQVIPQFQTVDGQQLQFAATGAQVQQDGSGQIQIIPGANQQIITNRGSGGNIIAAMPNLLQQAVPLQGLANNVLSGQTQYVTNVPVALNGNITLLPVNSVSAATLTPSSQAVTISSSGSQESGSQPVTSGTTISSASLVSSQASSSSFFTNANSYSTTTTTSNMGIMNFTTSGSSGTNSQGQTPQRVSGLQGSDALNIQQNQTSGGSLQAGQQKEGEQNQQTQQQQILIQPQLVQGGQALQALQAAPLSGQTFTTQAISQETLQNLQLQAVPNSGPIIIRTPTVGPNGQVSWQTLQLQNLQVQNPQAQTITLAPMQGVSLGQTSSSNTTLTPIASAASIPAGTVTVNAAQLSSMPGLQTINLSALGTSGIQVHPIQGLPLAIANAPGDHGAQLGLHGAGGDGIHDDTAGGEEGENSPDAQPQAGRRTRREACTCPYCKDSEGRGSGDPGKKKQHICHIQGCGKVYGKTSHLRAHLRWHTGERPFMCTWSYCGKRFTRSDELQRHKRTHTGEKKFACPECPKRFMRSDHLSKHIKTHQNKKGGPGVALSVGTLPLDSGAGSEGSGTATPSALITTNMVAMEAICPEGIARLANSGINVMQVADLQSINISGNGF

Assay [6] addresses Signal transducer and activator of transcription 3 (Homo sapiens) (UniProt P40763). Kind of assay: ATG_STAT3_CIS: Attagene CIS-FACTORIAL HepG2 Assay for human Signal Transducer and Activator of Transcription 3 (STAT3) (AID 2282963). The note with it: HepG2, Attagene cis-factorial STAT3 reporter transcription; actives raise or lower the signal. The method in brief: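 Cis-factorial format: endogenous transcription factors in HepG2 drive transfected reporter units. After 24 h treatment, reporter RNA was reverse-transcribed, amplified, FAM-labelled and HpaI-digested before CE analysis; activity scored in both directions against DMSO.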

Assay [7] in a line: ATG_TA_CIS: Attagene CIS-FACTORIAL HepG2 Assay for human TA Basal Promoter (AID 2282964). The note with it: HepG2 Attagene CIS-factorial TA basal promoter reporter; actives raise or lower the signal. The method in brief:
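Multiplexed mRNA reporter assay, HepG2, 24 h. Reporter cDNA amplified, 6-FAM primer-extended, HpaI-cut, CE-sized; DMSO = negative control and baseline.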

Assay [8] can be described thus: ATG_TCF_b_cat_CIS: Attagene CIS-FACTORIAL HepG2 Assay for human T-Cell-Factor with beta-catenin (TCF/b-cat) (AID 2282965). The note with it: HepG2 TCF/beta-catenin cis-reporter transcription, actives raise or lower the signal. The gist of the method:
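Endogenous transcription factor activity is captured through cis-promoter reporter constructs transiently introduced into human HepG2 liver cells. Induced reporter mRNA is measured after 24 h and fitted bidirectionally relative to DMSO.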

Assay [9] in a line: ATG_TAL_CIS: Attagene CIS-FACTORIAL HepG2 Assay for human TAL Basal Promoter (AID 2282966).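 Also: background control endpoint measuring basal TAL promoter reporter mRNA not a specific factor.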 The note with it: HepG2 Attagene cis-factorial TAL promoter reporter; actives raise or lower the signal. The method in brief: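 Endogenous transcription-factor activity is sensed in HepG2 cells through transfected cis-promoter reporter constructs. After 24 h dosing, reporter transcripts are quantified by RT-PCR and capillary electrophoresis. Gain or loss of signal is fitted relative to DMSO.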

The nature of assay [10]: ATG_TGFb_CIS: Attagene CIS-FACTORIAL HepG2 Assay for human Transforming Growth Factor (TGF) (AID 2282967). The note with it: HepG2 Attagene CIS TGFb reporter, mRNA transcription; actives raise or lower the signal. The gist of the method: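 Transcript-level reporter readout: HepG2 transfectants, 24 h exposure, RNA to cDNA, reporter-specific PCR, fluorescent primer extension, capillary sizing against ROX standards. Gain- or loss-of-signal relative to DMSO.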

Assay [11] addresses X-box-binding protein 1 (Homo sapiens) (UniProt P17861). Kind of assay: ATG_Xbp1_CIS: Attagene CIS-FACTORIAL HepG2 Assay for human X-box Binding Protein 1 (XBP1) (AID 2282972). Particulars: HepG2 XBP1 cis-element reporter, Attagene multiplex; actives raise or lower the signal. The method in brief:
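Reporter transcripts were quantified by RT-PCR with fluorescent primer extension and capillary electrophoresis after 24 h chemical exposure. Cells: transiently transfected HepG2 carrying cis-regulated reporter constructs; data fitted bidirectionally relative to DMSO.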

A short description of assay [12]: ATG_M_19_TRANS: Attagene TRANS-FACTORIAL HepG2 Assay for M19 Transcription Factor (Internal Marker) (AID 2282974; active = hit-call score of the fitted dose curve at least 0.9, where 1 is the maximum). The note with it: HepG2 Attagene TRANS-FACTORIAL M19 internal marker reporter. The gist of the method:
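24 h chemical exposure of transiently transfected HepG2 (MRTU library). RNA → oligo(dT) RT → PCR → 6-FAM labelling → HpaI cut → CE fluorescence. Positive-direction fit vs DMSO baseline; background internal-marker readout.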

Assay [13] in a line: ATG_SREBP_CIS: Attagene CIS-FACTORIAL HepG2 Assay for human Sterol Regulatory Element Binding (SREBP) (AID 2282962). Particulars: HepG2 Attagene cis-factorial SREBP reporter, mRNA; actives raise or lower the signal. The gist of the method:
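Endogenous SREBP activity read as cis-element-driven reporter transcript in transiently transfected HepG2, 24 h post-dosing; quantified via RT-PCR plus capillary electrophoresis of fluorescent fragments. Gain or loss of signal fitted relative to DMSO baseline.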

A short description of assay [14]: ATG_VDRE_CIS: Attagene CIS-FACTORIAL HepG2 Assay for human Vitamin D Receptor Element (VDRE) (AID 2282968). The note with it: HepG2 VDRE cis-reporter transcription, actives raise or lower the signal. The gist of the method: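 Measures endogenous factor activity through cis-element-driven reporter transcripts in transiently transfected HepG2. Cells are treated 24 h; reporter mRNA is quantified by RT-PCR and capillary electrophoresis; fitting is bidirectional.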

For assay [15], the target named is Estrogen receptor (Homo sapiens) (UniProt P03372). Kind of assay: ATG_ERa_TRANS: Attagene TRANS-FACTORIAL HepG2 Assay for human Estrogen Receptor alpha (ERa) (AID 2282970; active = hit-call score of the fitted dose curve at least 0.9, where 1 is the maximum). Particulars: HepG2 Attagene TRANS ERa GAL4 reporter, mRNA. The method in brief:
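Transfected HepG2 cells carrying GAL4-UAS-driven reporter units were dosed for 24 hours. Total RNA was reverse-transcribed, reporter sequences PCR-amplified, FAM-labelled, HpaI-digested and resolved by capillary electrophoresis. Increases over DMSO control defined activity.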

A short description of assay [16]: ATG_GAL4_TRANS: Attagene TRANS-FACTORIAL HepG2 Assay for GAL4 (Internal Marker) (AID 2282976; active = hit-call score of the fitted dose curve at least 0.9, where 1 is the maximum). Particulars: HepG2 Attagene TRANS GAL4 internal marker reporter. The method in brief: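 Fluorescence from capillary electrophoresis of labelled RT-PCR products quantifies reporter mRNA induction after 24 h dosing of HepG2 cells carrying transfected GAL4-UAS reporter transcription units. Vehicle DMSO serves as baseline.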

Assay [17] deals with Nuclear receptor subfamily 1 group I member 3 (Homo sapiens) (UniProt Q14994). Kind of assay: ATG_CAR_TRANS: Attagene TRANS-FACTORIAL HepG2 Assay for human Constitutive Androstane Receptor (CAR) (AID 2282969; active = hit-call score of the fitted dose curve at least 0.9, where 1 is the maximum;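 also: activators raise reporter mRNA above DMSO so AC50 marks induction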). Particulars: HepG2 Attagene TRANS-FACTORIAL CAR reporter. The gist of the method: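 Signal is reporter mRNA induction relative to DMSO, measured 24 h after dosing by RT-PCR with fluorescent primer extension and capillary electrophoresis. Human HepG2 liver cells carried transiently transfected chimeric NR-Gal4/GAL4-UAS reporter constructs.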
Sequence of Nuclear receptor subfamily 1 group I member 3 (Homo sapiens) (Q14994 whole entry, looked up, the tested form may be a part): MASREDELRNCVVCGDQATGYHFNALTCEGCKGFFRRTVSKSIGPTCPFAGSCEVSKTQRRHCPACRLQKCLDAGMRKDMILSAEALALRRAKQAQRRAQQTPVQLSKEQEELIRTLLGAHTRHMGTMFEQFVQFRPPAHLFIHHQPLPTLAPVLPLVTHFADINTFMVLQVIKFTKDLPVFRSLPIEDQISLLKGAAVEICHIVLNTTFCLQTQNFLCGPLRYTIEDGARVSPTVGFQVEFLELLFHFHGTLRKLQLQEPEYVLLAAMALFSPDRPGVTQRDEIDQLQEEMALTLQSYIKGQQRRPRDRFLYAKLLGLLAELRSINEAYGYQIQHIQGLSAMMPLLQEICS

SMILES strings stand for the structures. Results filed as inconclusive are left out. The source made the active and inactive calls. The calls were made as follows, unless noted: active = hit-call score of the fitted dose curve at least 0.9, where 1 is the maximum; inactive = score below 0.9.

Sequence of X-box-binding protein 1 (Homo sapiens) (P17861 whole entry, looked up): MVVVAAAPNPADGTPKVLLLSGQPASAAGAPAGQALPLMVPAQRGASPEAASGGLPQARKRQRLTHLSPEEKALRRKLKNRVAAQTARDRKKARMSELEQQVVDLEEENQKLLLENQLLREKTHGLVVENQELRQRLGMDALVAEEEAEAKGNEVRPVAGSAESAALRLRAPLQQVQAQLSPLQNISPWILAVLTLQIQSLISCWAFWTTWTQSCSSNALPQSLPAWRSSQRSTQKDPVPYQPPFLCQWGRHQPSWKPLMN
Sequence of Signal transducer and activator of transcription 3 (Homo sapiens) (P40763 whole entry, looked up): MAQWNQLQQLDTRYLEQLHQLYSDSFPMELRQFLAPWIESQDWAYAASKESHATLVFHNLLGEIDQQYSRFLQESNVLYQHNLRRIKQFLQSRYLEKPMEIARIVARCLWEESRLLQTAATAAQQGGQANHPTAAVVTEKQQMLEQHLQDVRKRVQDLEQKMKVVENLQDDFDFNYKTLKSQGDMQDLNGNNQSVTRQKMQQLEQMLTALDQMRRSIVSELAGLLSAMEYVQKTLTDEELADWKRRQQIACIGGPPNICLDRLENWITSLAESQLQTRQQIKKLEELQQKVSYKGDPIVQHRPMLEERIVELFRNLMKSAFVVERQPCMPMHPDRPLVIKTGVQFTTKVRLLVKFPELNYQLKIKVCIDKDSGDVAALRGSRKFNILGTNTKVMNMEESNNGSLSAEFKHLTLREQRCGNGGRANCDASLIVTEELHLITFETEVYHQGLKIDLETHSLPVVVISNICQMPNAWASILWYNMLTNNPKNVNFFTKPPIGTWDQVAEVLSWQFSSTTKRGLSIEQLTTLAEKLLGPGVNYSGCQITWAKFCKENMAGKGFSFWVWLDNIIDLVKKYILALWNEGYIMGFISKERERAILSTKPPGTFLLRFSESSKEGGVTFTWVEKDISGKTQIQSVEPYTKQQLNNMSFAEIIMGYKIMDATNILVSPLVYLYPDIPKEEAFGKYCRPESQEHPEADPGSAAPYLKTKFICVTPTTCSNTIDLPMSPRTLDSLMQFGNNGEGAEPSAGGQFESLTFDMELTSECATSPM
Sequence of Estrogen receptor (Homo sapiens) (P03372 whole entry, looked up, the tested form may be a part): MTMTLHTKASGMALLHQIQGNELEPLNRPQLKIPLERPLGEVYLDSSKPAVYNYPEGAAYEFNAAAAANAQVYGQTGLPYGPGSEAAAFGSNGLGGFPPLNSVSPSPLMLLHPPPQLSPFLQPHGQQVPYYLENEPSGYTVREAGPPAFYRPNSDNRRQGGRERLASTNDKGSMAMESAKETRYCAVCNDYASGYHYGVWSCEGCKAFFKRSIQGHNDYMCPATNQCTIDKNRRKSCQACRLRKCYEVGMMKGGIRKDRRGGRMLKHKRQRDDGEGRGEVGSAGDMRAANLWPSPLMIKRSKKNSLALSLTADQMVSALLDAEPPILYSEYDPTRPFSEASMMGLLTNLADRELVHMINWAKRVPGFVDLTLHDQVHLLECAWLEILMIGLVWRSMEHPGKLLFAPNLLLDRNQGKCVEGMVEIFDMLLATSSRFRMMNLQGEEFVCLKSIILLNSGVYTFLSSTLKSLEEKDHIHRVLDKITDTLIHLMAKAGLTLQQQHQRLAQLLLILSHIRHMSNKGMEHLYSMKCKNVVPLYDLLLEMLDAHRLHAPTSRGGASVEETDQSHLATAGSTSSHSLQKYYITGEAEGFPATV

Turning to `CC1(C)[C@@H]2CC[C@@]1(C)[C@H](O)C2`, the compound was classed as inactive in assay [1], in [2], in [3], in assay [4], in assay [5] and in assay [6]. Also, the compound was classed as inactive in assay [7], in assay [8], in assay [9], in assay [10], in assay [11] and in [12].
Regarding `CC(C)C1CCC(O)CC1` (stereo unspecified), the compound was classed as inactive in [1], in assay [2], in assay [3], in assay [4], in assay [5] and in assay [13]. The call in [6], in assay [7], in assay [8], in assay [9], in assay [10] and in assay [14] was inactive. The result in [11] was inactive.
The AC50 is the midpoint of the concentration-response curve, whichever way the signal moves. For the compound `CC1(C)[C@H](C(=O)OCc2cccc(Oc3ccccc3)c2)[C@@H]1C=C(Cl)Cl`, the outcome in assay [1], in assay [3], in assay [4], in assay [13], in [6] and in [7] was inactive. The result in assay [8], in assay [9], in [10], in assay [14], in [15] and in assay [11] was inactive. Besides, the result in assay [16] was inactive. Moreover, in [2], the concentration at half-maximal activity (AC50) was 4.97 µM (active).
In the case of `NC(N)=NC(=O)c1nc(Cl)c(N)nc1N`, the compound was classed as inactive in [1], in assay [2], in [3], in assay [4], in [5] and in assay [13]. Also, the compound was classed as inactive in [6], in assay [7], in assay [8], in assay [9], in assay [10] and in assay [15]. In addition, the outcome in assay [11] was inactive.
With `CC(C)=CCC[C@H](C)CC=O`, the compound was classed as inactive in assay [1], in assay [3], in [4], in [5], in [13] and in assay [6]. In addition, the result in assay [7], in assay [8], in assay [9], in [10], in assay [14] and in [11] was inactive. Moreover, in assay [16], the compound was classed as inactive. Besides, the AC50 in [2] was 45.3 µM (active).
As for `CC1CCC2CC1C2(C)C` (stereo unspecified), the call in [1], in assay [2], in assay [3], in assay [4], in [5] and in assay [13] was inactive. Further, the compound was called inactive in assay [6], in assay [7], in [8], in [9], in [10] and in assay [17]. Besides, the call in assay [11] was inactive.
As to `CC(C)[C@@H]1CC[C@@H](C)CC1=O`, the outcome in assay [1], in assay [2], in assay [3], in assay [4], in assay [5] and in [13] was inactive. The call in [6], in assay [7], in assay [8], in assay [9], in assay [10] and in assay [11] was inactive.

For the origin of these results see PubChem BioAssay (EPA / NIEHS).
